In ChEMBL document CHEMBL4513216, “Probing the Open Global Health Chemical Diversity Library for Multistage-Active Starting Points for Next-Generation Antimalarials” (ACS Infect Dis, 2020):
Among all 69,000 compounds or so, about 8,600 (12%) showed an effect of 50% or more. Only a selection was taken, and strong results are over-represented in it overall.

The compounds below were run on Plasmodium berghei (assay: Screen against P. berghei liver stage (PbLuc), transformed with Luciferase, at 10uM). Conditions: tested at 10 uM.
Assay type: functional, HepG2

| SMILES | INHIBITION [%] |
| --- | --- |
| CCCNC(=O)CCNC(=O)N1CCc2c(F)ccc(F)c2C1 | 71.7 |
| Cn1cc(CN2CC[C@H](O)[C@@H]2Cc2ccccc2)cn1 | 17.1 |
| COc1ccc(-n2cnnc2CC2CCNCC2)cc1 | 65.7 |
| CC(NC(=O)CN(C)S(C)(=O)=O)c1nnc2n1CCCCC2 (stereo unspecified) | 38.6 |
| CCN1CCOCC12CCN(C(=O)C1CCC1)CC2 | -22.1 |
| CCC1=N[C@@]2(CC[C@@H]3CN(CC4CC4)C[C@@H]32)C(=O)N1CC1CC1 | 30.3 |
| O=C1CC(NCc2cnc(C3CCCCC3)nc2)CN1c1ccccc1 (stereo unspecified) | 56.5 |
| COc1ccc2[nH]cc(C(=O)N3C[C@@H](O)[C@H](N4CCCC4)C3)c2c1 | 11.8 |
| COc1ccc(CN2C[C@@H]3COC[C@]3(CN(C)C)C2)cc1 | 20.5 |
| COc1cc(N2CC[C@H](O)[C@@H]2Cc2ccccc2)ncn1 | 75.4 |
| CNc1cc(CNC(=O)c2ccncc2)nc(-c2ccncc2)n1 | 4.08 |
| Cc1cccc2c1NC1(CCOCC1)NC2=O | 48 |
| Cc1cnc2n(c1=O)CC(C(=O)NCc1ccccc1Cl)CS2 (stereo unspecified) | 65.9 |
| CC(=O)N1CCN(C(=O)Nc2ccc(Cl)cc2)[C@H]2CS(=O)(=O)C[C@H]21 | 12.6 |
| N#Cc1cc2c(=O)n(CC(O)Cc3ccccc3)ccc2[nH]c1=O (stereo unspecified) | 25.9 |
| CCc1nc2ccccc2n1C(CC)C(=O)N(C)Cc1noc(C)n1 (stereo unspecified) | 31.1 |
| COCCc1noc(CN2CCCCC2Cn2nc(C)cc2C)n1 (stereo unspecified) | 18.4 |
| Cc1ccc(OCC2CCCN(Cc3ccc(CO)o3)C2)cc1 (stereo unspecified) | 22.3 |
| Cc1noc(CCCC(=O)NCC2CCS(=O)(=O)C2)n1 (stereo unspecified) | -7.35 |
| COc1ccc2c(ccn2CCC(=O)Nc2n[nH]c(CC(C)C)n2)c1 | 46.7 |
| CC(C)(C)c1cc(=O)n2c(n1)SCC(C(=O)NCc1ccco1)C2 (stereo unspecified) | 46.1 |
| Cn1ncc2c1CN(Cc1ccccc1F)CC2COCC1CC1 (stereo unspecified) | 49.3 |
| Cc1cnn(C2CCCN(C(=O)c3cn(-c4ccccc4)nc3C)C2)c1 (stereo unspecified) | -42.3 |

| SMILES | INHIBITION [%] |
| --- | --- |
| Cc1noc(C)c1C(=O)N[C@@H]1CCC[C@@H](Oc2ccccc2)[C@@H]1O | 17.39 |
| Cc1nc(CN2CCc3nc(N4CCCC4)nc(NC(C)C)c3C2)cs1 | 67.4 |
| COCCCNC(=O)CN(C)C(=O)c1ccc(-n2cccc2)cc1O | 39.25 |
| CN(Cc1nccn1C)S(=O)(=O)N1CCCC1c1ccco1 (stereo unspecified) | 15.7 |
| CC(C)C(=O)N1CCCC2(CCCN2Cc2cccnc2)C1 (stereo unspecified) | 10.5 |
| CN(C)C(=O)C1CCC2(CCN(C(=O)Nc3cccc(F)c3)CC2)O1 (stereo unspecified) | 18.6 |
| Cc1ccoc1C(=O)N(CCN(C)C)Cc1ccccn1 | -31.4 |
| Cc1c[nH]c(C2COCCN2S(=O)(=O)c2cn[nH]c2)n1 (stereo unspecified) | -8.12 |
| COc1cc(C(=O)Nc2nc(C)no2)cc(Cl)c1OC | 77 |
| COc1ncccc1CN1CCc2[nH]nc(C(=O)N3CCCC3C)c2C1 (stereo unspecified) | -12.2 |
| CCC1=N[C@@]2(CC[C@@H]3CN(C(=O)Nc4ccccc4)C[C@@H]32)C(=O)N1CC | 8.67 |
| CC(C)[C@]1(O)CN(C(=O)COCC(N)=O)C[C@H]1C | 10.6 |
| Cc1nc(C)n(C2CCCN(C(=O)c3ccc(F)c(F)c3)C2)n1 (stereo unspecified) | 6.333 |
| CCS(=O)(=O)N1CCc2ncnc(C)c2CC1 | 42.3 |
| Cc1cnc2n(c1=O)CC(C(=O)NC1CC1)CS2 (stereo unspecified) | -14.6 |
| CN(Cc1cn2c(n1)CN(Cc1ccsc1)CC2)Cc1ccco1 | 31.1 |
| CNC(=O)c1sccc1S(=O)(=O)Nc1ccc(C)cc1 | 61.1 |
| CC(C)Nc1ncnc2c1CCN(C(=O)Cc1ccccn1)CC2 | 8.69 |
| CC(C)CC(=O)N1CCC2(CC1)COCCN2Cc1ccc(F)cc1 | 56.7 |
| COCCOc1ccnc(-c2noc([C@@H]3CCCN3CC(C)(C)C)n2)c1 | 53.2 |
| O=C(Cc1c[nH]c2ccccc12)N1CCC(Nc2cccnn2)CC1 | 21.8 |
| Cc1cccc(CN2C(=O)CC[C@@H]3[C@H]2CCN3Cc2nccn2C)n1 | 40.4 |
| O=C(NC1CCCN(c2ccccc2Cl)C1)c1ccc(=O)[nH]n1 (stereo unspecified) | 28.7 |

| SMILES | INHIBITION [%] |
| --- | --- |
| CC1c2ncc(CNC(=O)C3CC3)n2CCN1Cc1ccccn1 (stereo unspecified) | -88.3 |
| CN(Cc1ccc(N2CCOCC2)cc1)C(=O)Cn1cccnc1=O | 7.08 |
| O=C(NCC(=O)N1CCCC1Cc1cccc(F)c1)c1ccccn1 (stereo unspecified) | -6.51 |
| Cc1cc(C2CCCCN2C(=O)c2ccsc2)nc2nccn12 (stereo unspecified) | 71.3 |
| COCCN1CCN(C(C(=O)O)c2ccc(SC)cc2)CC1 (stereo unspecified) | 49.4 |
| CCOc1ccc(CSC(C)c2nc(C)no2)nc1 (stereo unspecified) | 60.2 |
| COc1cc(CNCC2CNc3ccnn3C2)ccn1 (stereo unspecified) | 23.7 |
| CN(CCc1ccccn1)C(=O)Nc1cccnc1-n1cccn1 | -19.2 |
| COc1cccc(CNC(=O)c2cccnc2SC(C)C)c1 | 7.27 |
| CC(=O)N1CCC2(CCCN2Cc2cnn(C)c2)CC1 | -26 |
| Cc1nc(C)c(C(=O)NCCOc2ccc(C(F)(F)F)cn2)o1 | 64.4 |
| COc1c(CNCc2cccc(CN(C)C)c2)c(C)nn1C | 35.3 |
| COCc1noc(-c2ccc(N3CCCC3c3ccc(F)cc3)nc2)n1 (stereo unspecified) | 18.5 |
| Cc1cccc(CO[C@H]2CO[C@@]3(CCN(S(=O)(=O)N(C)C)C3)C2)n1 | 55.5 |
| OC(CN1CCN(Cc2ccccc2)CC1)C1CC1 (stereo unspecified) | -20.5 |
| Cc1cnc2c(c1NCc1ccc3c(c1)OCO3)c(=O)n(C)c(=O)n2C | 73.3 |
| CC(CNC(=O)CCCc1ccccn1)c1ccsc1 (stereo unspecified) | 60.2 |
| CC(C)Cn1c(=O)n(CCCn2cccn2)c2cc(C(=O)O)cnc21 | -18.1 |
| O=C(NC1CC1)N1CCOCC2(CCN(Cc3cccs3)C2)C1 (stereo unspecified) | -0.371 |
| Cn1ccnc1CN1CCN(Cc2ccc(C#N)cc2F)CC1 | 15.15 |
| CC(=O)N(C)C1CCN(c2ncc3c(n2)CCN3c2ccccc2)C1 (stereo unspecified) | 9.4 |
| O=C(CCc1nnc(-c2ccccc2)o1)N1CCCC1c1ccc[nH]1 (stereo unspecified) | -14.9 |
| COCc1ccccc1CNCc1c(C(C)C)nn(C)c1N(C)C | 20.85 |

| SMILES | INHIBITION [%] |
| --- | --- |
| CCC(Nc1ccc(Oc2ccccc2OC)cc1)C(N)=O (stereo unspecified) | -34.1 |
| CN1CCC(N2CCC(CN(Cc3ccncc3)C3CCC3)CC2)CC1 | 53.8 |
| Cc1ccc(OCCC(=O)N2CCOCC2c2ncon2)cc1C (stereo unspecified) | 21.6 |
| Cc1nc2oc(C(=O)N3CCCC3)c(N)c2c2c1CCCC2 | 16 |
| O=C(CN(C1=NCCCC1)c1ccccc1)c1ccc2c(c1)OCCO2 | 33.3 |
| O=C(NCCNc1cnccn1)N1CCN(c2nccs2)CC1 | 29.2 |
| Cc1cccc(CN2CCCC3(CCN(C4CCSCC4)C3)C2=O)c1 (stereo unspecified) | 39.9 |
| COc1ccc2cnn(CC(=O)NCC3CCCO3)c(=O)c2c1OC (stereo unspecified) | 34.5 |
| O=C(c1ccc(S(=O)(=O)NCc2ccon2)cc1)N1CCNCC1 | 41.3 |
| CSCC(CCO)NC(=O)Nc1ccc(C)cc1Br (stereo unspecified) | 36.8 |
| OCCCc1nncn1-c1cccc(C(F)(F)F)c1 | 33.4 |
| COc1c(C2CCCN2C(=O)c2c(C)noc2C(C)C)c(C)nn1C (stereo unspecified) | 35.9 |
| CCCC(=O)N1CCC2(CC1)CN(Cc1cccc(C)n1)C(=O)CO2 | 25.3 |
| COc1ccccc1CN(CC1CCCO1)C(=O)c1cc(C)n[nH]1 (stereo unspecified) | -11.3 |
| CCOc1ccnc(N2CCN(C(=O)c3ccc(OC)cc3)CC2)n1 | 31.9 |
| O=C(NCc1nnc2n1CCCCC2)N(CC1CCOC1)C1CC1 (stereo unspecified) | 55 |
| CNC(=O)c1n[nH]c2c1C(c1cccc3nsnc13)CC(=O)N2 (stereo unspecified) | 46.9 |
| CCN(CC)C(=O)Cn1cc(C(=O)NCCCc2scnc2C)nn1 | 56.3 |
| O=c1[nH]c2nc(N3CCOCC3)ncc2c(=O)n1-c1cccc(F)c1 | 31.7 |
| COCCn1cnc2ccc(NC(=O)c3ccccn3)cc2c1=O | 19.4 |
| O=c1cc2c(nn1CN1CCN(c3ccccc3)CC1)CCC2 | 16.6 |
| CC(C)CN1C[C@H]2CCN(C(=O)c3ccccn3)CC[C@H]2S1(=O)=O | -19.6 |
| c1ccc(CCc2n[nH]c(CCN3CCCCC3)n2)cc1 | 38.5 |

| SMILES | INHIBITION [%] |
| --- | --- |
| CC1CN(C(=O)c2ccnc(-n3cncn3)c2)c2ccccc2S1 (stereo unspecified) | -40.7 |
| N#Cc1ccc(NCC(=O)Nc2ccn(Cc3cccnc3)n2)cc1 | 41.4 |
| O=C(CCCNc1ncccn1)Nc1ccc(Cn2cncn2)cc1 | 45.9 |
| COc1ccccc1CC(=O)N1CCC(NCc2ccc(C)o2)CC1 | 29.375 |
| CN(C)C(=O)CN1CCOCC2(CCN(c3ncc(F)cn3)CC2)C1 | -3.26 |
| CSC1(CNC(=O)N(C)Cc2ccc(C)s2)CCOCC1 | 57.3 |
| Cn1cnc(S(=O)(=O)N2C[C@H]3CN(Cc4cccnc4)C[C@H]3C2)c1 | 49.1 |
| c1ccc2c(c1)ccn2CCCNC1CCOC2(CCOCC2)C1 (stereo unspecified) | -27.5 |
| Cc1cc2ccccc2n1CCC(=O)NCCS(C)(=O)=O | 0.426 |
| COc1ccc(C(=O)C2CCCN(c3cc(N)ncn3)C2)c(C)c1 (stereo unspecified) | 60.1 |
| CC(=O)N1CC(=O)N(c2ccccc2)CC12CCN(Cc1cccs1)C2 (stereo unspecified) | 6.38 |
| CCOc1ccc(C(=O)N2CCCC2c2c(C)nn(C)c2OC)cn1 (stereo unspecified) | -105 |
| OC1(CNCCc2csc(-c3ccncc3)n2)CCCNC1 (stereo unspecified) | -15 |
| CCc1nc(CN2CCCN(C(=O)CCc3ccco3)CC2)cs1 | 73.1 |
| c1coc(CN2CCCC3(COCCN(Cc4c[nH]nn4)C3)C2)c1 (stereo unspecified) | 4.92 |
| Cc1ccc(C(=O)NC(CN2CCCC2=O)c2ccccc2)cn1 (stereo unspecified) | 15.3 |
| CS(=O)(=O)Nc1ccn(Cc2ccc(Br)cc2)n1 | 49.9 |
| COc1cccc(-c2cc(C(=O)NCCCn3nc(C)cc3C)[nH]n2)c1 | -68.9 |
| c1cnc(N2C[C@H]3CCN(CCN4CCCC4)C[C@H]3C2)cn1 | 57.5 |
